Screening results deposited in PubChem BioAssay by National Center for Advancing Translational Sciences (NCATS).
hERG WT inh – qHTS for Inhibitors of KCHN2 3.1: Wildtype qHTS; Voltage-gated inwardly rectifying potassium channel KCNH2 (Homo sapiens), Q12809; U2OS, BacMam KCNH2, thallium flux FluxOr; stronger effect = lower value; activity change, % at 1.84 µM; actives 0.37% (n = 340,000);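 active = maximum activity change below -70%; inconclusive = maximum activity change between -70% and -50%; inactive = maximum activity change above -50%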; also: % is scaled to controls: 0 for no effect and ±100 for the full control effect
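U2OS cells were transduced with wild-type KCNH2 virus (2.03 x 10^8 / mL) for 4 h at room temperature, then cultured overnight at 37 C. Thallium flux was read with FluxOr dye. Rate constants were normalized to DMSO controls.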
TRPV1 agonist – HTS Assay for Compounds that Act as Agonists of the Vanilloid Receptor 1; TRPV1-expressing cells, Fluo-8 calcium influx, agonist mode; activation, % at 8.33 µM; actives 0.19% (n = 320,000); in the data active = activation above about 80%; inconclusive = between about 30% and that limit; also: 0% is about no effect
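TRPV1-expressing cells were cultured overnight at 35.5C and loaded with Fluo-8 calcium dye for 40 to 90 min at room temperature. After a 10 s baseline, compound was added and calcium influx was read kinetically for 3 min (ex 480/em 520 nm).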
TRPV1 PAM – HTS Assay for Compounds that Act as Potentiators of the Vanilloid Receptor 1 | potentiation, % at 8.33 µM | actives 0.02% (n = 320,000) | AID 540277, 2011 | TRPV1-expressing cells, Fluo-8 calcium influx, capsaicin EC20 potentiation; in the data active = potentiation above about 80%; inconclusive = between about 30% and that limit; also: 0% is about no effect
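TRPV1-expressing cells were cultured overnight at 35.5C and loaded with Fluo-8 calcium dye for 40 to 90 min at room temperature. After a 10 s baseline, compound was added and calcium influx was read kinetically for 3 min (ex 480/em 520 nm).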
KCNH2 3.1 block – qHTS for Inhibitors of KCHN2 3.1: Mutant qHTS | Potassium voltage-gated channel subfamily H member 2, brain isoform KCNH2 3.1 (human) | U2OS KCNH2 3.1, thallium flux FluxOr; stronger effect = lower value | activity change, % (tested at about 1.8 µM) | actives 0.95% (n = 340,000) | AID 720553, 2013;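 active = maximum activity change below -70%; inconclusive = maximum activity change from -70% to -50%; inactive = maximum activity change above -50%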;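 also: thallium influx rate constant from kinetic fluorescence after stimulation buffer; % is scaled to controls: 0 for no effect and ±100 for the full control effect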
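Channel expression came from 3.1 mutant virus (1.77 x 10^8 /mL) applied to suspended U2OS cells for 4 h. Flux was tracked with FluxOr dye plus Red40 quencher, and kinetic rate constants normalized to controls.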
TRPML1 blocker – qHTS for Inhibitors of the Human Mucolipin Transient Receptor Potential 1 (TRPML1) | actives 0.02% (n = 390,000) | AID 624415, 2012 | TRPML1-inducible cells, Ca2+ dye fluorescence, FDSS; stronger effect = lower value; inhibition of EC80 agonist-evoked calcium signal | Mucolipin-1 (Homo sapiens), Q9GZU1 | activity change, negative = inhibition, % (test concentration not listed); in the data active = activity change below about -50%; inconclusive = between about -30% and that limit;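 also: stimulus is agonist 54-4 at its EC80 concentration; % is scaled to controls: 0 for no effect and ±100 for the full control effect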
Target sequence (Q9GZU1 whole entry, looked up): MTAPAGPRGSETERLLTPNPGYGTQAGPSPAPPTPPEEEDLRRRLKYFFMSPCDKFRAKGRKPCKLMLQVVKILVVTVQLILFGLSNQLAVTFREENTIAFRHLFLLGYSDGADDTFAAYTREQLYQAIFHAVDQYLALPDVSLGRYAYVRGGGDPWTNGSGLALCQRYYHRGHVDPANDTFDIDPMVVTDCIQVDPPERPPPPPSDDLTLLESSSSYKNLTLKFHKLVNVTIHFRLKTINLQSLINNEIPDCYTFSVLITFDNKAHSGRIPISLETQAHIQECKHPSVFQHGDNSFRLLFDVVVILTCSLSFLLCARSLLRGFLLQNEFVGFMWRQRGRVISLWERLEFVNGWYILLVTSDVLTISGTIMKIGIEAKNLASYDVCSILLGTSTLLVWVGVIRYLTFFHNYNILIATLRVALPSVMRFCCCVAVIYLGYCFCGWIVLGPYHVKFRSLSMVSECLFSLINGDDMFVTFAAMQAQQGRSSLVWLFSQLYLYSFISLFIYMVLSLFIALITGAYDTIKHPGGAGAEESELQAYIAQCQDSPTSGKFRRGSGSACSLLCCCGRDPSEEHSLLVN
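TRPML1-DL cells, Tet-induced overnight (~16 h, 37 °C) at 1,500 cells/well, were loaded with Ca8 no-wash dye plus quencher for 45-90 min at room temperature. Compounds were pinned during FDSS kinetic reading; agonist 54-4 at EC80 (4 uM final) then added.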
TRPML1 ag – qHTS for Agonists of the Human Mucolipin Transient Receptor Potential 1 (TRPML1). actives 0.12% (n = 410,000). activation, % (test concentration not listed). TRPML1-expressing cells, Ca2+ dye fluorescence, FDSS. Mucolipin-1 (Homo sapiens), Q9GZU1; in the data active = activation above about 50%; inconclusive = mostly about 30% to 49%; also: 0% is about no effect
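Agonist activity was taken from a 110 s kinetic Ca2+ dye read on the FDSS after pinning compounds onto TRPML1-DL cells. The cells were seeded at 1,500/well with Tet inducer, incubated about 16 h, then dye-loaded at room temperature.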
Active calls of the source: *; ? = inconclusive; . = no result shown. Sampled rows, rich in hits. Any-hit rate of the full collection: about 1.3%.

SMILES	hERG WT inh	TRPV1 agonist	TRPV1 PAM	KCNH2 3.1 block	TRPML1 blocker	TRPML1 ag
CCN1CCCC1CN(Cc1cc2ccc(C)cc2[nH]c1=O)C(=S)Nc1ccc(OC)cc1 (configuration not stated)	-36.3	-2.6	-4.3	-47.6	-2.2	0.4
Cc1oc2c(C)c3oc(=O)c(CC(=O)N4CCCCC4)c(C)c3cc2c1C	.	.	.	.	-8.0	0.5
O=C(CSc1nc2ccccc2c(=O)n1Cc1ccco1)N1CCCCCC1	-7.6	?	0.0	-80.5*	13.4	1.5
CSc1ccc(C2CC(=O)Oc3c2c(=O)n(C)c2ccccc32)cc1 (configuration not stated)	.	.	.	.	-9.4	-0.7
O=C(Nc1ccc(F)cc1)/C(Cl)=C/c1ccccc1	-2.1	83.2*	-0.6	-14.4	27.0	2.0
Cc1nn(-c2ccccc2)c(C)c1/C=N/n1c(-c2ccccc2Br)n[nH]c1=S	-1.9	20.8	-4.7	22.7	-69.2*	2.9
O=C(c1cccc(Cl)c1Cl)N(Cc1ccco1)Cc1cccs1	.	.	.	.	.	-0.8
CCOC(=O)c1nc2sc3c(c2c(=O)n1C(C)C(=O)OCC)CCCC3 (configuration not stated)	-5.8	80.2*	7.7	-22.0	5.9	2.4
CCOC(=O)N1CCN(C(=O)c2ccc3c(c2)N(Cc2ccccc2F)C(=O)c2ccccc2S3(=O)=O)CC1	.	.	.	.	15.3	-1.0
Nc1nonc1NN=C1CCCCC1	-10.6	14.5	-2.1	-80.5*	15.6	2.1
CCOCCCn1c(=S)[nH]c2cc(C(=O)NCCCN(CC)CC)ccc2c1=O	2.5	4.4	105.3*	6.6	2.4	-0.6
COCc1ccc(CN2CCC(C(=O)Nc3cccc(-c4cccc(Cl)c4)c3)CC2)o1	-82.1*	17.8	14.0	-80.7*	26.0	-0.2
S=C(NCCc1ccccc1)N1CCCC1	0.8	.	.	1.0	9.0	-0.6
C[C@@H]1CCCCO[C@H](CN(C)S(=O)(=O)c2cccs2)[C@H](C)CN([C@@H](C)CO)C(=O)c2cc(NC(=O)NC3CCCCC3)ccc2O1	-9.2	.	.	-98.5*	32.0	0.4
O=[N+]([O-])c1cccc(OCCCN2CCC(Cc3ccccc3)CC2)c1	-85.6*	.	.	-88.0*	4.4	0.0
C1=Cc2ccccc2/C1=C\c1cccc(/C=C2\C=Cc3ccccc32)c1	.	.	.	.	.	0.1
NC(=O)c1cccn1Cc1ccccc1Cl	-301.4*	-1.1	4.1	1.7	-3.2	-0.3
C[C@H](NC(=O)OCc1ccccc1)C(=O)NNC(=O)[C@H](C)NC(=O)OCc1ccccc1	.	-0.9	-4.3	.	-19.8	-0.4
Cc1c(Br)c([N+](=O)[O-])nn1CC(=O)N1CCc2ccccc21	-3.5	2.4	0.7	19.2	21.2	0.1
O=C(/C=C/c1ccc2c(c1)OCO2)Nc1nncs1	-6.6	5.2	-5.7	-16.0	10.4	4.6
CC(C)c1nc(C(N)=O)c2[nH]c(=O)n(-c3ccc(F)cc3)c2n1	-15.7	-1.5	1.2	2.5	7.8	-0.5
COc1ccc(CCNC(=S)NNC(=O)c2c(Br)c(C)nn2C)cc1OC	7.1	-2.7	?	-74.6*	5.3	0.6
Cc1cc(C)c(S(=O)(=O)N2CCCCC2)cc1N(C)S(=O)(=O)c1ccc(Cl)cc1	2.0	20.8	7.8	2.7	57.6	1.4
COC(=O)c1ccc(C2c3[nH]c4ccccc4c3C[C@H]3C(=O)N(C4CCN(Cc5ccccc5)CC4)CC(=O)N23)cc1 (some centres not stated)	-42.0	-7.0	12.4	-79.9*	9.6	1.6
CCCNC(=O)c1ccc(N2CCC3(CC2)CC(c2cccc(Br)c2)=NO3)c(NC(=O)c2ccc(Br)cc2)c1	-82.7*	-0.1	28.3	-111.0*	7.1	-0.4
SMILES	hERG WT inh	TRPV1 agonist	TRPV1 PAM	KCNH2 3.1 block	TRPML1 blocker	TRPML1 ag
CN(C)c1ccc(N=Nc2ccc(/C=C/c3ccnc4ccccc34)cc2)cc1	.	.	.	.	.	124.1*
COc1ccc(CNCCC(c2ccccc2)c2ccc(OC(C)C)cc2)cc1OC (configuration not stated)	?	5.7	10.1	?	0.5	-0.8
Cc1cc(Br)ccc1NC(=O)COc1cc(=O)n(C)c2ccccc12	.	.	.	.	-12.8	1.2
CN1CCN(C(=O)/C(=C/c2ccc(N(C)C)cc2)NC(=O)c2ccccc2)CC1	-0.4	2.2	7.0	-2.0	46.1	1.3
Cc1c2cnn(CC(=O)N3CCCCC3)c(=O)c2c(C)n1Cc1ccc(Cl)cc1	.	.	.	.	16.3	0.1
OC(COc1ccc(Cl)cc1)CN1CCN(c2cccc(Cl)c2)CC1 (configuration not stated)	7.2	2.3	-4.0	-77.8*	4.3	-1.3
Nc1nonc1-n1nnc(C(=O)N/N=C/c2ccc(OCc3ccccc3)cc2)c1CN1CCCCC1	6.4	6.4	-3.2	-98.1*	3.0	1.2
O=C(NC1CCCc2ccccc21)C1CCN(c2nnc(-n3cccc3)s2)CC1 (configuration not stated)	-4.2	-0.4	-1.9	-79.1*	13.4	-0.7
O=C(OCc1ccccc1F)c1ccc(-c2nnn(Cc3ccccc3)n2)cc1	.	.	.	.	-18.3	1.4
CN(C)c1ccc(/C=C/c2c(Cl)cnc3ccccc23)cc1	.	.	.	.	.	3.3
OCCN1CCN(c2nc(-c3ccccc3)c3cc(Cl)ccc3n2)CC1	-38.6	5.6	-6.3	-99.1*	-14.9	-0.1
COc1cc2c(NC3CCN(C(C)C)CC3)nc(N3CCCN(C)CC3)nc2cc1OCCOCCN1CCCC1	.	.	.	.	.	-0.4
C=CCn1cc(CN2CCC(C(=O)Nc3cccc(-c4cccc(Cl)c4)c3)CC2)c(C)n1	-99.3*	4.2	-0.6	-93.0*	0.1	1.3
COc1ccc(C(CCNCc2ccc(OC(C)C)cc2)c2ccccc2OC)cc1 (configuration not stated)	-88.3*	7.8	6.0	-89.7*	-11.8	0.8
CC1=Nc2ccccc2/C1=C(/C)c1c(C)[nH]c2ccccc12	.	.	.	.	.	-0.3
COc1ccc(CNC(C)CCc2ccccc2)cc1 (configuration not stated)	18.0	1.1	-3.6	-46.0	0.4	-0.5
